In PubChem BioAssay:
Calls of active or inactive are those of the source.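 The calls were made as follows, unless noted: active = compound that reduces growth-factor-driven endothelial tube area in a mixed cell culture, no cutoff stated; inactive = the rest.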 Residues, ends and D or L forms follow the SMILES beside them.

What was measured:
[1] = Wnt pathway potentiators raising nuclear beta-catenin – imaging, WNT3A-conditioned medium, mouse C2C12, NPC library, primary screen (AID 1117326; in the data active = nuclear beta-catenin stimulation mostly above about 4.2%, no sharp cut-off; inactive = mostly below about 10%; also: reference of the scale not given here); conditions: stronger effect = higher value
[2] = stimulators of insulin release from INS-1E, primary screen, cell-based, 5 mM glucose, NPC library (AID 1117329;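 active = compound raises insulin release from rat beta cells at 5 mM glucose, no numeric limit stated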; also: reference of the scale not given here); conditions: rat INS-1E insulin secretion, at 10 µM, stronger effect = higher value
[3] = growth inhibition of GSK3B-pretreated HCT116 cells – cell-based, CellTiter-Glo, 0.2 to 20 µM (AID 1117336;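 active = compounds lowering colon cancer cell viability after pretreatment blocking the GSK3B kinase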); conditions: HCT116 viability after GSK3B inhibitor, at 20 µM, stronger effect = higher value
[4] = inhibition of endothelial tube formation, primary screen, imaging, VEGF stimulated, CD31 staining, tube area, NPC library (AID 1117340); conditions: VEGF-stimulated ADSC/ECFC co-culture, at 10 µM, stronger effect = higher value
[5] = GLP1 release stimulators, primary, NCI-H716, NPC library (AID 1117341;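 active = compound raises GLP1 secretion from the human gut endocrine cells, with no numeric limit stated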; also: reference of the scale not given here); conditions: NCI-H716 cells, at 10 µM, stronger effect = higher value
[6] = HCT116 colon cancer cell growth inhibition, primary screen, CellTiter-Glo luminescence, NPC library (AID 1117342;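 active = compounds that lower survival of HCT116 colon cancer cells in the luminescence readout, no numeric limit stated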); conditions: at 20 µM (top of the series)
[7] = reduced SW480 viability measured with CellTiter-Glo, NPC library, primary (AID 1117343;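 active = compounds that lower viability of the colon cancer cells in the luminescence readout, with no numeric limit stated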); conditions: CellTiter-Glo luminescence; at 20 µM (top of the series)
[8] = NPC library primary testing for decreased DLD-1 cell viability via CellTiter-Glo (AID 1117346;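 active = compounds that lower survival of DLD-1 colon cancer cells in the luminescence readout, no cutoff given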); conditions: DLD-1 viability, CellTiter-Glo luminescence; at 20 µM (top of the series)

SMILES | nuclear beta-catenin stimulation ([1]; at 10 µM) | nuclear beta-catenin stimulation ([1]; stimulation, at 2 µM) [%] | insulin secretion stimulation [2] | viability decrease [3] | tube area decrease [4] | GLP1 secretion stimulation [5] | inhibition of viability [6] | viability decrease (inhibition) [7] | viability decrease (inhibition) [8]
Nc1c(N=Nc2ccc(-c3ccc(N=Nc4cc(S(=O)(=O)O)c5ccccc5c4N)cc3)cc2)cc(S(=O)(=O)O)c2ccccc12 | -3.3% (inactive) | 0.3 | 2% (inactive) | -26.6% (inactive) | 16.8% (inactive) | -1.7% (inactive) | -132% (inactive) | -0.2% (inactive) | -66.6% (inactive)
N#CC1(c2ccc(F)cc2)CCC(=O)CC1 | -0.7% (inactive) | -2.1 | 2.2% (inactive) | 5.9% (inactive) | 0.9% (inactive) | 1.7% (inactive) | 8.6% (inactive) | 3.1% (inactive) | -1.9% (inactive)
O=P(O)(O)C(O)(Cc1cnc2ccccn12)P(=O)(O)O | -0.5% (inactive) | 1.4 | -0.3% (inactive) | 2.2% (inactive) | 7.8% (inactive) | 4.3% (inactive) | 13.5% (active) | 3.6% (inactive) | 9.7% (inactive)
CCN1C(=O)c2ccccc2C1Nc1ccc(OCCN2CCCCC2)cc1 (stereo unspecified) | 0.7% (inactive) | 0.3 | 18.5% (inactive) | 10.5% (inactive) | 14.2% (inactive) | 7.7% (inactive) | 47.4% (inactive) | 13.4% (inactive) | -3.1% (inactive)
CCCCC(C)(O)CC=C[C@H]1[C@H](O)CC(=O)[C@H]1CCCCCCC(=O)OC (stereo partly specified) | -0.9% (inactive) | 2.4 | 0.9% (inactive) | -0.5% (inactive) | -9.4% (inactive) | -1.9% (inactive) | -12.9% (inactive) | -17.2% (inactive) | 66.4% (active)
CCCC(=O)O[C@]1(C(=O)COC(=O)CC)CC[C@H]2[C@@H]3CCC4=CC(=O)CC[C@]4(C)[C@H]3[C@@H](O)C[C@@]21C | -0.4% (inactive) | -2.3 | 0.8% (inactive) | -8.8% (inactive) | -9% (inactive) | 1.9% (inactive) | 6.6% (inactive) | -5.5% (inactive) | -2% (inactive)
Cc1cc(O)c(Cl)c(C)c1Cl | 0.8% (inactive) | -0.1 | -1.8% (inactive) | -24.1% (inactive) | 7.2% (inactive) | -2% (inactive) | -6.7% (inactive) | -0.8% (inactive) | -12.3% (inactive)
CCCCCCCCC=CCCCCCCCC(=O)NCCOC(=O)CC(C(=O)O)S(=O)(=O)O (stereo unspecified) | 0.3% (inactive) | -0.7 | 0.8% (inactive) | 36.1% (active) | 22.7% (inactive) | -1% (inactive) | 17.1% (inactive) | 63.4% (active) | 81.6% (active)
CN(C)CCN(Cc1ccsc1)c1ccccn1 | -1.6% (inactive) | 1.7 | 1.3% (inactive) | 4.6% (inactive) | -14.7% (inactive) | -2.8% (inactive) | 5.1% (inactive) | -0.5% (inactive) | -3.9% (inactive)
NS(=O)(=O)c1ccc(NC(=O)CCC(=O)O)cc1 | -0.1% (inactive) | -0.3 | -2.4% (inactive) | -9.65% (inactive) | -1.3% (inactive) | 0.1% (inactive) | -10.5% (inactive) | -26.6% (inactive) | -13.6% (inactive)
Nc1nc2ccccc2n1Cc1ccc(F)cc1 | 0.8% (inactive) | -2 | 0.8% (inactive) | 56.4% (active) | 15.1% (inactive) | -0.6% (inactive) | 74.9% (active) | 84% (active) | 43% (inactive)
CN(C)[C@@H]1C(=O)C(C(N)=O)=C(O)[C@@]2(O)C(=O)C3=C(O)c4c(O)cccc4C[C@H]3C[C@@H]12 | 11% (inactive) | -0.5 | -3% (inactive) | 98.1% (active) | -5.9% (inactive) | 18.7% (inactive) | 75.5% (active) | 100% (active) | 89.5% (active)
CC(=O)N[C@@H](CO)C(=O)N[C@@H](CC(=O)O)C(=O)N[C@@H](CCCCN)C(=O)N1CCC[C@H]1C(=O)O (Ac-SDKP-OH) | 0.3% (inactive) | 0.6 | 1.8% (inactive) | -7.1% (inactive) | -14.3% (inactive) | -1.6% (inactive) | -0.1% (inactive) | -6% (inactive) | 7% (inactive)
C/C=C/C=N/NC(=O)c1ccncc1 | 0.2% (inactive) | 0.6 | -2.2% (inactive) | -6.2% (inactive) | 6% (inactive) | -0.1% (inactive) | 17% (inactive) | 27.7% (inactive) | -3.65% (inactive)
